SMILES strings stand for the structures. The panel holds about 83,000 compounds, 20% with a hit somewhere; the sample as a whole holds those more often.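 Note: values are percent growth. 100 is the growth of untreated cells, values between 100 and 0 indicate rising inhibition; between -100 and 0 indicates cell death.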 Unmarked numbers belong to inactive results. Calls of active or inactive are those of the source. Rule for the calls: active = growth percent below 10; inactive = the rest.

One experiment deals with T-47D breast. In words: NCI-60 one-dose screen, 48 h (100 = growth as untreated, 0 = no growth, -100 = all killed). The note with it: 10 µM unless noted.
Take `Fc1cc2c(cc1Cl)N(c1ncnc3ccc(-c4ccc5n[nH]nc5c4)cc13)CC2`: the growth was 65.5%.
Same read-out and setting: the value for `COc1ccc(-c2noc(C(=O)O)c2-c2cc(OC)c(OC)c(OC)c2)cc1` was 27.2%; that for `C=C1C(=O)O[C@H]2[C@H]1CC/C(Cn1cc(-c3ccccc3)nn1)=C\CC[C@@]1(C)O[C@@H]21` was -38% (active); that for `O=C(NCCCl)Nc1ncccc1OCc1ccccc1` was 97.9%.
On the same count and under the same terms, then `COc1ccc(/C=N/C2=C(C#N)C(c3ccccc3)c3ccc4ccccc4c3O2)cc1` (stereo not given), with 46.7%; and `CCOC(=O)c1cc(C)n(-c2ccc(C(=O)O)cc2)c1C`, with 102%.
Consider `COc1cc(NS(=O)(=O)c2ccc(-c3cnc(C4CC4)o3)cc2)ccc1F`, for which the growth was 33.6%.
Still for that read-out and setting: then `CC(=O)N1N=C(c2ccc(Nc3nc(Nc4ccccc4)nc(Nc4ccccc4)n3)cc2)CC1c1cccc([N+](=O)[O-])c1` (stereo not given), with 66.4%.
Same read-out and setting: the value for `COc1cc(C2c3cc(OC(C)=O)c(OC)cc3CC3C(=O)OCC32)ccc1OC(C)=O` (stereo not given) was 103%; that for `O=c1c2cccc3c(N4CCCC4)ccc(c32)c2nc3ccccc3n12` was 72.2%; that for `CCC(C)(C)C(=O)O[C@H]1C[C@@H](C)C=C2C=C[C@H](C)[C@H](CC[C@@H]3CC(SCCN)CC(=O)O3)[C@H]21` (stereo not given in full) was 89.8%.
Same read-out and setting: then `CCN(C)S(=O)(=O)Nc1cccc(Nc2ncnc3cc(NC(=O)CCl)ccc23)c1Cl`, with 16%.
Regarding `CC(=O)Oc1ccc(C)cc1C`, the growth is 97.9%.
With `O=C1NC2(Nc3ccccc31)C(=O)Nc1c(Cl)cc(Cl)cc12` (stereo not given), the growth was 87.9%.
For `O=C(Nc1ccc(Oc2cccc(Cl)c2)c(Cl)c1)c1cnccn1`, the growth was 40.7%.
Same read-out and setting: the value for `Cc1ccc2c(n1)C(=O)C(Br)=C(CC(C)C)C2=O` was 82%; that for `Cc1[nH]c(C(=O)Nc2ccc(C(=O)N3CCN(c4cc5c(cc4F)c(=O)c(C(=O)O)cn5C4CC4)CC3)cc2OC(C)C)c(Cl)c1Cl` was 84%.
Turning to `COC1=CC(c2ccc[nH]2)=N/C1=C\c1[nH]c(C)c(CC(=O)OCc2ccccc2)c1CCC(=O)OCc1ccccc1`, the growth is -3.22% (active).
Same read-out and setting: the value for `C=C1C(=O)O[C@H]2[C@H]1CC/C(COC(=O)/C=C\C(=O)NCc1ccc(Cn3c(=O)sn(CCI)c3=O)cc1)=C\CC[C@@]1(C)O[C@@H]21` was 57.6%; that for `CCOC(=O)c1c(C(=O)c2cn(C)c3ccc(Br)cc23)c(-c2cn(C)c3ccc(Br)cc23)n(NC(=O)OC(C)(C)C)c1C` was 58.8% [100 µM]; that for `O=C1/C(=C/c2ccccc2O)CC/C1=C\c1ccccc1O` was 47.3%.
Still for that read-out and setting: the value for `CCOc1ccccc1Cn1ccnc1CCc1c(Cl)c(O)cc(O)c1C(=O)OC` was 92.4%.
As for `CCCNc1nc2ccccc2c2c1S(=O)(=O)c1ccc(Cl)cc1C2=O`, the growth is -1.34% (active).
Still for that read-out and setting: the value for `COC1=CC(c2ccc[nH]2)=N/C1=C\c1[nH]c(C)c(C(=O)OC(C)C)c1C` was -69.2% (active); that for `COc1ccc(C2=C(Nc3ccc(C(=O)Nc4ccccc4)cc3)C(=O)N(C)C2=O)cc1` was 68.8%; that for `CCCCCOC(=O)c1c(C)[nH]c(/C=C2\N=C(c3ccc[nH]3)C=C2OC)c1C` was -42.5% (active).
`O=C(Nc1ccc(OS(=O)(=O)c2ccc(F)cc2)cc1)C1CCCCCC1`: the growth is 81.4%.
On the same count and under the same terms, then `COc1ccc(Nc2nnc(-c3ccc(OC)c(OC)c3)o2)cc1`, with 79.1%; and `CS(=O)(=O)Nc1cc(-c2ccc3ncnc(Nc4ccc5c(cnn5Cc5cccc(F)c5)c4)c3c2)cnc1Cl`, with -24.6% (active).
The same measure, in the same setting: the value for `O=C(CN1CCCCC1)Nc1nc(-c2cc3ccccc3oc2=O)cs1` was 87.7%; that for `Cc1ccc(Nc2cc(N)nc(N)n2)cc1Cl` was 76.6%; that for `CC/C(=C(/c1ccc(Cl)cc1)c1ccc(OCCN(C)C)cc1)c1ccc(Cl)cc1` was 58.4%.
The same measure, in the same setting: then `O=c1c2ccccc2n2cnc3ccc(Cl)c1c32`, with 54.4%.
For `N#CSc1c[nH]c2cccc(/C=C/C(=O)/C=C(/C=C/c3cccc4[nH]cc(SC#N)c34)OB(F)F)c12`, the growth is 9.55% (active).
The same measure, in the same setting: then `Cc1cc(C)c2c(c1)N(C)c1ncnc(-n3cnc4cc(C)ccc43)c1CC2C` (stereo not given), with 28.8%.
On the same count and under the same terms, then `N=C(N)c1ccc(-c2ccc(-c3ccccc3)o2)cc1`, with -46% (active); and `COC(=O)c1c(C)nc(C)c2c1C(=O)C(Br)=C(NCc1ccccc1)C2=O`, with 13.7%.
The same measure, in the same setting: the value for `COc1ccc(/C=C(\C#N)n2nnc3cc(Cl)ccc32)cc1` was 17.2%; that for `COc1cc2c(c(OC)c1OC)CCC(c1cccc(C(=O)Nc3cccc(Cl)c3)c1)O2` (stereo not given) was 36.7%.
Regarding `COc1ccc(Nc2ncc(Br)c(NCCCNC(=O)C3CCCC3)n2)cc1`, the growth was 77.5%.

A further experiment concerns BT-549 breast. The description is as above. The settings on record: 10 µM unless noted.
For `Fc1cc2c(cc1Cl)N(c1ncnc3ccc(-c4ccc5n[nH]nc5c4)cc13)CC2`, the growth was 88.2%.
On the same count and under the same terms, then `COc1ccc(-c2noc(C(=O)O)c2-c2cc(OC)c(OC)c(OC)c2)cc1`, with 49.6%.
In the case of `C=C1C(=O)O[C@H]2[C@H]1CC/C(Cn1cc(-c3ccccc3)nn1)=C\CC[C@@]1(C)O[C@@H]21`, the growth was -61.1% (active).
The same measure, in the same setting: then `O=C(NCCCl)Nc1ncccc1OCc1ccccc1`, with 105%; and `COc1ccc(/C=N/C2=C(C#N)C(c3ccccc3)c3ccc4ccccc4c3O2)cc1` (stereo not given), with 12.9%; and `CCOC(=O)c1cc(C)n(-c2ccc(C(=O)O)cc2)c1C`, with 76.1%.
Still for that read-out and setting: the value for `COc1cc(NS(=O)(=O)c2ccc(-c3cnc(C4CC4)o3)cc2)ccc1F` was 44.6%.
The same measure, in the same setting: the value for `CC(=O)N1N=C(c2ccc(Nc3nc(Nc4ccccc4)nc(Nc4ccccc4)n3)cc2)CC1c1cccc([N+](=O)[O-])c1` (stereo not given) was 111%; that for `COc1cc(C2c3cc(OC(C)=O)c(OC)cc3CC3C(=O)OCC32)ccc1OC(C)=O` (stereo not given) was 99.6%; that for `O=c1c2cccc3c(N4CCCC4)ccc(c32)c2nc3ccccc3n12` was 71.2%.
Consider `CCC(C)(C)C(=O)O[C@H]1C[C@@H](C)C=C2C=C[C@H](C)[C@H](CC[C@@H]3CC(SCCN)CC(=O)O3)[C@H]21` (stereo not given in full), for which the growth was 78.7%.
Still for that read-out and setting: then `CCN(C)S(=O)(=O)Nc1cccc(Nc2ncnc3cc(NC(=O)CCl)ccc23)c1Cl`, with -4.04% (active); and `CC(=O)Oc1ccc(C)cc1C`, with 90.8%.
On the same count and under the same terms, then `O=C1NC2(Nc3ccccc31)C(=O)Nc1c(Cl)cc(Cl)cc12` (stereo not given), with 99.3%; and `O=C(Nc1ccc(Oc2cccc(Cl)c2)c(Cl)c1)c1cnccn1`, with 57.4%; and `Cc1ccc2c(n1)C(=O)C(Br)=C(CC(C)C)C2=O`, with 99.4%.
Turning to `Cc1[nH]c(C(=O)Nc2ccc(C(=O)N3CCN(c4cc5c(cc4F)c(=O)c(C(=O)O)cn5C4CC4)CC3)cc2OC(C)C)c(Cl)c1Cl`, the growth was 75.7%.
As to `COC1=CC(c2ccc[nH]2)=N/C1=C\c1[nH]c(C)c(CC(=O)OCc2ccccc2)c1CCC(=O)OCc1ccccc1`, the growth was -31.6% (active).
On the same count and under the same terms, the value for `C=C1C(=O)O[C@H]2[C@H]1CC/C(COC(=O)/C=C\C(=O)NCc1ccc(Cn3c(=O)sn(CCI)c3=O)cc1)=C\CC[C@@]1(C)O[C@@H]21` was 71.9%; that for `CCOC(=O)c1c(C(=O)c2cn(C)c3ccc(Br)cc23)c(-c2cn(C)c3ccc(Br)cc23)n(NC(=O)OC(C)(C)C)c1C` was 39.2% [100 µM]; that for `O=C1/C(=C/c2ccccc2O)CC/C1=C\c1ccccc1O` was 2% (active).
Same read-out and setting: the value for `CCOc1ccccc1Cn1ccnc1CCc1c(Cl)c(O)cc(O)c1C(=O)OC` was 98.8%; that for `CCCNc1nc2ccccc2c2c1S(=O)(=O)c1ccc(Cl)cc1C2=O` was 23%; that for `COC1=CC(c2ccc[nH]2)=N/C1=C\c1[nH]c(C)c(C(=O)OC(C)C)c1C` was -7.21% (active).
The same measure, in the same setting: then `COc1ccc(C2=C(Nc3ccc(C(=O)Nc4ccccc4)cc3)C(=O)N(C)C2=O)cc1`, with 115%; and `CCCCCOC(=O)c1c(C)[nH]c(/C=C2\N=C(c3ccc[nH]3)C=C2OC)c1C`, with 2.11% (active); and `O=C(Nc1ccc(OS(=O)(=O)c2ccc(F)cc2)cc1)C1CCCCCC1`, with 80.5%.
Consider `COc1ccc(Nc2nnc(-c3ccc(OC)c(OC)c3)o2)cc1`, for which the growth is 61.8%.
Still for that read-out and setting: then `CS(=O)(=O)Nc1cc(-c2ccc3ncnc(Nc4ccc5c(cnn5Cc5cccc(F)c5)c4)c3c2)cnc1Cl`, with -13.5% (active).
Regarding `O=C(CN1CCCCC1)Nc1nc(-c2cc3ccccc3oc2=O)cs1`, the growth is 100%.
As to `Cc1ccc(Nc2cc(N)nc(N)n2)cc1Cl`, the growth was 101%.
The same measure, in the same setting: then `CC/C(=C(/c1ccc(Cl)cc1)c1ccc(OCCN(C)C)cc1)c1ccc(Cl)cc1`, with 82.7%; and `O=c1c2ccccc2n2cnc3ccc(Cl)c1c32`, with 75.4%; and `N#CSc1c[nH]c2cccc(/C=C/C(=O)/C=C(/C=C/c3cccc4[nH]cc(SC#N)c34)OB(F)F)c12`, with -25.3% (active).
`Cc1cc(C)c2c(c1)N(C)c1ncnc(-n3cnc4cc(C)ccc43)c1CC2C` (stereo not given): the growth was 29.8%.
Still for that read-out and setting: then `N=C(N)c1ccc(-c2ccc(-c3ccccc3)o2)cc1`, with 40.8%; and `COC(=O)c1c(C)nc(C)c2c1C(=O)C(Br)=C(NCc1ccccc1)C2=O`, with 50.9%; and `COc1ccc(/C=C(\C#N)n2nnc3cc(Cl)ccc32)cc1`, with -1.84% (active).
On the same count and under the same terms, then `COc1cc2c(c(OC)c1OC)CCC(c1cccc(C(=O)Nc3cccc(Cl)c3)c1)O2` (stereo not given), with 67.5%; and `COc1ccc(Nc2ncc(Br)c(NCCCNC(=O)C3CCCC3)n2)cc1`, with 40.4%.

The record behind these values is PubChem BioAssay (NCI).
